For 33 molecules, Potency results are on record in PubChem BioAssay (Tox21).

SMILES strings stand for the structures. Calls of active or inactive are those of the source. Entries that show only a call come without a potency. Unless noted, calls come from the whole dose curve; as a rule, active = well fitted activation curve with a large enough effect in the repeat runs; inconclusive = weak or mixed curves; inactive = flat fitted curve, though single readings scatter.

Gonadotropin-releasing hormone receptor (Homo sapiens), sequence (P30968 whole entry, looked up): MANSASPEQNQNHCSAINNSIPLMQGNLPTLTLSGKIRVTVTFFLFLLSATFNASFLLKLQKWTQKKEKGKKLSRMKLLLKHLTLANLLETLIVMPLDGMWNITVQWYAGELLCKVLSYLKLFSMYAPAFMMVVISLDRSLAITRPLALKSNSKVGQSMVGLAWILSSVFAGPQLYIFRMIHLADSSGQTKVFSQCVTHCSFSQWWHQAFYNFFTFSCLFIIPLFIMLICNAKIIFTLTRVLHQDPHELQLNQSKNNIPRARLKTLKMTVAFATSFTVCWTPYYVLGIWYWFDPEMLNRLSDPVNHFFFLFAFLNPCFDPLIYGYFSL

For the first assay, the target named is Gonadotropin-releasing hormone receptor (Homo sapiens) (UniProt P30968). Kind of assay: Human gonadotropin-releasing hormone receptor (GnRHR) small molecule agonists, calcium flux assay in GnRHR-HEK293 cells (AID 1920063; calls by dose curve; note: nearly all actives have a fitted effect of over 35% in size). The conditions noted are these: calcium flux fluorescence, agonist mode; series mostly up to 57.6 µM. In short, it runs like this:
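Agonist activity was measured as intracellular calcium flux in HEK293 cells engineered to stably express human GnRHR. After dye loading for 1 hour at 37 C, compounds in DMSO were added and fluorescence was followed for 3 minutes.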
A general note: Calcium flux is commonly read through the fluorescence of an indicator in the cells.
On to `Nc1cccc2c(N)cccc12`, for which the Potency result was “inactive”.

Regarding `CC1(C)CCC[C@]2(C)[C@H]3CCO[C@]3(C)CC[C@@H]12`, the Potency entry is “inactive”.

In the case of `CC[C@@H]([C@H](C)O)n1ncn(-c2ccc(N3CCN(c4ccc(OC[C@@H]5CO[C@@](Cn6cncn6)(c6ccc(F)cc6F)C5)cc4)CC3)cc2)c1=O`, the Potency result was “inactive”. The same measure, in the same setting: to `Cc1c(C)n(Cc2ccccc2)c2ccc(C(=O)OCCN(C)C)cc12` belongs “inactive”; to `C=C(C)C(=O)OCC(O)COc1ccc(C(C)(C)c2ccc(OCC(O)COC(=O)C(=C)C)cc2)cc1` (configuration not stated), “inactive”. Regarding `COc1cc(Cl)c(OC)cc1N`, the Potency result was “inactive”. Consider `O=C1c2c(O)ccc(O)c2C(=O)c2c(NCCNCCO)ccc(NCCNCCO)c21`, for which the Potency result was “inactive”.

Take `COc1ccc2cc([C@H](C)C(=O)O)ccc2c1`: the Potency entry is “inactive”. The same measure, in the same setting: for `CN1CCC(N(Cc2cccs2)c2ccccc2)CC1` the value was “inactive”; for `COc1cc([C@@H]2c3cc4c(cc3[C@@H](O[C@@H]3O[C@@H]5CO[C@@H](C)O[C@H]5[C@H](O)[C@H]3O)[C@H]3COC(=O)[C@H]23)OCO4)cc(OC)c1O`, “inactive”; for `Cc1nc(-c2ccccn2)ncc1C(=O)Nn1cc(C)c2cc(F)ccc21`, “inactive”. Still for that read-out and setting: for `COCCOC` the value was “inactive”; for `CN1CCN(CCCN2c3ccccc3Sc3ccc(S(=O)(=O)N(C)C)cc32)CC1`, “inactive”.

In a further assay the target is KiSS-1 receptor (Homo sapiens) (UniProt Q969F8). In words: Human kisspeptin (KISS1R) small molecule agonists, calcium flux assay in KISS1R-HEK293 cells (AID 1920064). The conditions noted are these: KISS1R-HEK293, calcium flux fluorescence, agonist; series mostly up to 76.8 µM. In short, it runs like this: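 Agonist activity is monitored as intracellular calcium rise in engineered HEK293 cells carrying human KISS1R. Cells are dye-loaded for 1 h at 37 C before compound addition, and fluorescence is recorded for 3 min.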
KiSS-1 receptor (Homo sapiens), sequence (Q969F8 whole entry, looked up): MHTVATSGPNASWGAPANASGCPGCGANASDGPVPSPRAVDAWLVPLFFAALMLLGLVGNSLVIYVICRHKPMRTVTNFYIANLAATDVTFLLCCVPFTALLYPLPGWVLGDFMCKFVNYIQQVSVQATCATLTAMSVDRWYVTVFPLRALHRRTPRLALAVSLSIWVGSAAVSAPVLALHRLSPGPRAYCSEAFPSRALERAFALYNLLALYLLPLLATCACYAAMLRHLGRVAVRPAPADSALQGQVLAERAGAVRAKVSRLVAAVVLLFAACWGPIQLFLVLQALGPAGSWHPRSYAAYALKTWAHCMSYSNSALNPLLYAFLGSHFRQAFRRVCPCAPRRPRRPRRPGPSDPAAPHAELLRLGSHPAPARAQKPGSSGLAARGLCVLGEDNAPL
`COc1cc(C)nc(-n2nc(C)cc2OC)n1`: the Potency entry was “inactive”. The same measure, in the same setting: to `C=C1C(=C/C=C2\CCC[C@]3(C)[C@@H]([C@H](C)/C=C/[C@@H](O)C4CC4)CC[C@@H]23)C[C@@H](O)C[C@@H]1O` belongs “inactive”; to `COc1c2occc2cc2ccc(=O)oc12`, “inactive”; to `CC(=O)O[C@@]12CO[C@@H]1C[C@H](O)[C@@]1(C)C(=O)[C@H](O)C3=C(C)[C@@H](OC(=O)[C@H](O)[C@@H](NC(=O)OC(C)(C)C)c4ccccc4)C[C@@](O)([C@@H](OC(=O)c4ccccc4)[C@H]21)C3(C)C`, “inactive”. The same measure, in the same setting: for `O=P(c1ccccc1)(c1ccccc1)c1ccccc1` the value was “inactive”; for `Cc1cnc(C(=O)NCCc2ccc(S(=O)(=O)NC(=O)NC3CCCCC3)cc2)cn1`, “inactive”.

In the case of `CNCC[C@H](Oc1cccc2ccccc12)c1cccs1`, the Potency entry was “inactive”. Still for that read-out and setting: for `O=C(NCC(O)CO)c1c(I)c(C(=O)NCC(O)CO)c(I)c(N(CCO)C(=O)CO)c1I` (configuration not stated) the value was “inactive”; for `S=P(N1CC1)(N1CC1)N1CC1`, “inactive”; for `Clc1ccccc1CN1CCc2sccc2C1`, “inactive”.

Regarding `CC(C)(C)c1ccc(C(=O)CCCN2CCC(OC(c3ccccc3)c3ccccc3)CC2)cc1`, the Potency entry is “inactive”.

On to `CC1CCCC1`, for which the Potency entry was “inactive”. Same read-out and setting: for `CN1[C@@H]2CC(OC(=O)[C@H](CO)c3ccccc3)C[C@H]1[C@@H]1O[C@@H]12` (some centres not stated) the value was “inactive”; for `CCCCOC(=O)c1ccccc1C(=O)OCC(CC)CCCC` (configuration not stated), “inactive”. Take `CN1CCC(N(Cc2cccs2)c2ccccc2)CC1`: the Potency result is “inactive”. Take `CN(C)CCOC(c1ccccc1)c1ccccc1`: the Potency entry is “inactive”. The same measure, in the same setting: for `CCOC(=O)CC(=O)C(=O)OCC` the value was “inactive”; for `COc1cc([C@@H]2c3cc4c(cc3[C@@H](O[C@@H]3O[C@@H]5CO[C@@H](C)O[C@H]5[C@H](O)[C@H]3O)[C@H]3COC(=O)[C@H]23)OCO4)cc(OC)c1O`, “inactive”. The same measure, in the same setting: to `COCCOC` belongs “inactive”. On the same count and under the same terms, for `COC(=O)[C@H]1[C@H]2C[C@@H]3c4[nH]c5cc(OC)ccc5c4CCN3C[C@H]2C[C@@H](OC(=O)/C=C/c2ccc(O)c(OC)c2)[C@@H]1OC` the value was “inactive”. In the case of `CC(C)(C(=O)O)c1ccc(C(O)CCCN2CCC(C(O)(c3ccccc3)c3ccccc3)CC2)cc1` (configuration not stated), the Potency entry was “inactive”. On the same count and under the same terms, to `CCN(CC)CCCC(C)Nc1c2ccc(Cl)cc2nc2ccc(OC)cc12` (configuration not stated) belongs “inactive”; to `CC(C)(C)c1csc(-c2cc3cc(OCc4ccccc4CC(=O)O)ccc3o2)n1`, “inactive”; to `CN1CCN(CCCN2c3ccccc3Sc3ccc(S(=O)(=O)N(C)C)cc32)CC1`, “inactive”.
